Data from PubChem BioAssay.
Records with an inconclusive call do not appear. Calls of active or inactive are those of the source.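 The calls were made as follows, unless noted: active = viability at or below 10% of carrier control in both of two separate runs; inconclusive = viability at or below 10% in only one of the two runs; inactive = the rest.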

Legend:
[1] = Her2 expression decrease, cell viability multiplex – SKBR3 breast tumor cells, AlphaScreen, ATP viability, primary screen (AID 461;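 active = Her2 level under about 52% in both replicate screens, with viability over 70% of control, limit read from the data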;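 as to Her2 level: lower value means less Her2 protein in the cells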;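 as to viability: percent of carrier control wells set as 100% viability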); settings: SKBR3 Her2 protein level, 18-24 h, measured here: SKBR3 viability, ATP luminescence, at 10 µM
[2] = target: Receptor tyrosine-protein kinase erbB-2 (Homo sapiens) (UniProt P04626); assay: as above; settings: 18-24 h, at 10 µM, stronger effect = lower value
Chain of Receptor tyrosine-protein kinase erbB-2 (Homo sapiens) (P04626 whole entry, looked up): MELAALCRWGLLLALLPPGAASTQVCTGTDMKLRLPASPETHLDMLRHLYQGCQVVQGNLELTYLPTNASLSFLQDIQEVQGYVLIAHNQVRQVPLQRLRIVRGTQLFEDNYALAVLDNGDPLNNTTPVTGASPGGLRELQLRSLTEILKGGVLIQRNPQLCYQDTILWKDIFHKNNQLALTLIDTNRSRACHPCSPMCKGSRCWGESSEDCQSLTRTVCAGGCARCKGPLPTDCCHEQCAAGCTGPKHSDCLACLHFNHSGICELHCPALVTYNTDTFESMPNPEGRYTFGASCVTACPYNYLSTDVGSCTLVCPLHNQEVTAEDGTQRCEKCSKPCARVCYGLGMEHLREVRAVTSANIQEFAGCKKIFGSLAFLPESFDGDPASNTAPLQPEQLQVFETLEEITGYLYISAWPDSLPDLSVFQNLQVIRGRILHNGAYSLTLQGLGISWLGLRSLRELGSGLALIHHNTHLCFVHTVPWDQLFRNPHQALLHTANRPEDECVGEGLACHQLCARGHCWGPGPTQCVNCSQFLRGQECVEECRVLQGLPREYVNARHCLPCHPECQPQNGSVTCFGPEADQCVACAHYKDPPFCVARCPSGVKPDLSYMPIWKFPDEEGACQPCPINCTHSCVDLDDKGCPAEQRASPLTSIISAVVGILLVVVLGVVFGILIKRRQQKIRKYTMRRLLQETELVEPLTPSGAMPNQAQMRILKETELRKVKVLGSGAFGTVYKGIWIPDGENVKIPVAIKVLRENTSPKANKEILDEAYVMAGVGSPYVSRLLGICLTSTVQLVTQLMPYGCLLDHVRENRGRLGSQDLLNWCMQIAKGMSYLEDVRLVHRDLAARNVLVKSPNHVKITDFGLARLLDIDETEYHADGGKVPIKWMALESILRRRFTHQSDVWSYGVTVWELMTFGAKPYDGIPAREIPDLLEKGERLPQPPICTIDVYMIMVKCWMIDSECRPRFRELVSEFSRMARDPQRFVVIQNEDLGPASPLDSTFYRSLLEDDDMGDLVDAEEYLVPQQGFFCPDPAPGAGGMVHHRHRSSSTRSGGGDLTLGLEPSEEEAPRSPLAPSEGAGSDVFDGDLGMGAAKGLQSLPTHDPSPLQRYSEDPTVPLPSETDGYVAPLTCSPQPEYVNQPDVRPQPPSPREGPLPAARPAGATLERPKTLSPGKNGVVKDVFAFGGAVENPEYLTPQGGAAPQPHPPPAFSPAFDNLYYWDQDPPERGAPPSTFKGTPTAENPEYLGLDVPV

[3] = reduced viability of SK-BR-3 breast cancer cells – cell-based, 24 h, human, pilot screen (AID 572); settings: SK-BR-3 viability, CellTiter-Glo luminescence, at 10 µM, stronger effect = lower value;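 also: compound exposure lasted between 18 and 24 h rather than exactly 24 h; 100% = carrier-treated control wells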
[4] = HUVEC growth inhibition – cell-based, human, primary screen (AID 575;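 active = viability at or below 30% in both replicate assays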;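 also: 100% = median of untreated cell wells with 0.1% DMSO on each plate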); settings: HUVEC proliferation, CellTiter-Glo luminescence, 72 h; at 10 µM; stronger effect = lower value
[5] = H69AR cell proliferation blockers – human, duplicate replicates, primary screen (AID 580;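 active = viability at or under a set limit in both replicates, limit being median viability minus 3 SD, cut at about 48% in these data, passing the limit was not always enough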;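 also: 100% = mean luminescence of untreated wells and 0% = no signal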); settings: H69AR lung tumor cells viability, ATP luminescence, 72 h; at 10 µM; stronger effect = lower value
[6] = MRP1 drug-resistance reversers in H69AR cells – cell-based, doxorubicin co-treatment, pilot screen (AID 601;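 active = viability loss from added drug above about 55%, and viability with drug at most 40%, in both replicates, limit read from the data, passing the limit was not always enough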); settings: CellTiter-Glo, 72 h, at 10 µM; for differential viability (reversal): stronger effect = higher value
[7] = yeast transport mutant growth inhibition pilot in 384-well plates, post-Golgi transport modulator project (AID 636; in the data active = inhibition above about 31%); settings: absorbance 615 nm, about 18 h, stronger effect = higher value
[8] = growth suppression of yeast trafficking mutant, preliminary HTS, modulators of trafficking downstream of Golgi apparatus project, 1536-format plate, OD 615 nm (AID 637; in the data active = inhibition above about 30%); settings: yeast transport mutant growth, absorbance 615 nm, 18 h; stronger effect = higher value
[9] = S. cerevisiae growth inhibition in permissive medium (OD615), pilot counter-assay for S. cerevisiae lifespan shortening project, permissive growth control (AID 705;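 active = growth inhibition above 25% in both replicates, a cutoff set 3 SD above the mean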); settings: OD615, 24 h, at 10 µM, stronger effect = higher value
[10] = S. cerevisiae growth inhibition in restrictive medium, OD615, pilot screen, restrictive growth control, yeast lifespan reduction project (AID 706;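 active = growth inhibition above a set limit, 3 SD over mean compound inhibition, in both replicates, cut at about 43% in these data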;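 also: modified DeaD lifespan yeast strain shifted to restrictive glucose medium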); settings: OD615, 48 h, at 10 µM, stronger effect = higher value
[11] = doxorubicin toxicity protection in MRP-1 cells – H69AR cells, CellTiter-Glo, duplicate, MRP-1 activator project, pilot screen (AID 807;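 active = viability increase at or above a cutoff of the median across tested compounds plus 3 SD, cut at about 8.5% in these data, passing the limit was not always enough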;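 also: compound pretreatment 18-22 h then 72 h combined with doxorubicin; 0% = doxorubicin alone and 100% = vehicle without doxorubicin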); settings: H69AR viability with doxorubicin, CellTiter-Glo luminescence; at 10 µM; stronger effect = higher value
[12] = viability of HCT116 without oncogenic beta-catenin – human colon tumor cells, pilot screen (AID 823;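 active = cell viability at or below a set limit in both duplicate runs, the limit being the all-compound median minus 4 SD, cut at about 23% in these data, passing the limit was not always enough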;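 also: 0% = wells killed by 20 µM Hyamine and 100% = untreated DMSO cell wells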); settings: HCT116 beta-catenin knockout viability, CellTiter-Glo, 60 h; at 10 µM; stronger effect = lower value
[13] = RAM pathway blockade in budding yeast – dse1pr::URA3 reporter, 5-FOA selection, pilot screen (AID 869;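 active = inhibition over a set limit, the all-compound mean plus 3 SD, in both replicate runs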;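 also: 0% = DMSO wells with no growth and 100% = 10 µM 1-NA-PP1 with full growth; RAM network block rescues cells from 5-FOA so hits raise OD615 growth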); settings: S. cerevisiae dse1pr::URA3 5-FOA growth, OD615, 2 d; at 10 µM; stronger effect = higher value; strain carries analog-sensitive mutant Cbk1 kinase
[14] = RAM signaling pathway blockade in yeast – S. cerevisiae, Pdr1DBD-CYC8 efflux-inhibited sensitized strain, primary screen (AID 1298;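 active = RAM network inhibition above 8.4% in each of two replicates, 3 SD over the compound average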;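 also: 0% = DMSO untreated cells without growth and 100% = 10 µM 1-NA-PP1 full growth; higher means more yeast growth rescued from 5-FOA killing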); settings: S. cerevisiae cbk1-as DSE1-URA3 strain, 5-FOA growth OD615, 2 d; at 50 µM; stronger effect = higher value
[15] = viability of PTEN-null HCT116 cells – cell-based, HCT116 clonal line, CellTiter-Glo, pilot screen (AID 824;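 active = viability at or below 27.92% in each of two runs, the all-compound median minus 4 SD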;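 also: 0% = 20 µM Hyamine control and 100% = vehicle cell control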); settings: HCT116 PTEN-deleted viability, 60 h, at 10 µM, stronger effect = lower value
[16] = H69AR cells + 2 uM doxorubicin, measured here: viability with 2 uM doxorubicin, stronger effect = lower value
[17] = H69AR cells, compound alone cytotoxicity

Compound	viability [1] [%]	Her2 level [2]	viability [3]	viability [4]	viability [5]	differential viability (reversal) ([6]; H69AR cells + 2 uM doxorubicin)	viability [6, 16] [%]	viability [6, 17] [%]	inhibition [7]	inhibition [8]	growth inhibition [9]	growth inhibition [10]	viability increase [11]	viability [12]	inhibition [13]	RAM network inhibition [14]	viability [15]
CCN(CC)CCCN1C(=O)C(O)=C(C(=O)c2ccco2)C1c1ccc(C)o1 (configuration not stated)	102	93.5% (inactive)	102% (inactive)	102% (inactive)	85.4% (inactive)	-0.59% (inactive)	86	85.4	-6.89% (inactive)	7.94% (inactive)	-11.8% (inactive)	14.4% (inactive)	-4.15% (inactive)	97.4% (inactive)	0.395% (inactive)	3.48% (inactive)	
CCOC(=O)c1[nH]c(C)c(C(=O)Nc2ccc(C)cc2C)c1C	91.5	92% (inactive)	91.5% (inactive)	54.8% (inactive)	22.2% (active)	-28.5% (inactive)	50.7	22.2	-3.72% (inactive)	-3.5% (inactive)	-12.6% (inactive)	-5.29% (inactive)	-6.07% (inactive)		1.79% (inactive)	0.04% (inactive)	32.8% (inactive)
Cc1nc(NCc2ccc3c(c2)OCO3)c2oc3ccccc3c2n1	99	104% (inactive)	99% (inactive)	60% (inactive)	98.3% (inactive)	-8.4% (inactive)	107	98.3	-0.93% (inactive)	-2.9% (inactive)	-23.6% (inactive)	-6.14% (inactive)	-0.11% (inactive)	82.7% (inactive)	0.65% (inactive)	3.7% (inactive)	
O=C(NC1(C(=O)NC2CCCCC2)CCCCC1)c1ccc2c(c1)OCO2	96.5	92.5% (inactive)	96.5% (inactive)	105% (inactive)	104% (inactive)	4.42% (inactive)	99.2	104	-4.66% (inactive)	-1.27% (inactive)	-0.75% (inactive)	10.5% (inactive)	0.41% (inactive)		1% (inactive)	5.37% (inactive)	87% (inactive)
Cc1ccc(C)c(N2CCN(C(=O)c3cc4ccccn4n3)CC2)c1	91	85% (inactive)	91% (inactive)	90.1% (inactive)	99.8% (inactive)				-4.74% (inactive)	8.33% (inactive)	-8.86% (inactive)	0.2% (inactive)	-2.11% (inactive)	91.7% (inactive)	0.805% (inactive)	10.8% (inactive)	92.5% (inactive)
CCn1c2ccccc2c2cc(Nc3cc(C)nc4ncnn34)ccc21	93	49% (active)	93% (inactive)	18.1% (active)	29.4% (active)	-28% (inactive)	57.4	29.4	-1.6% (inactive)	0% (inactive)		72.4% (active)	-7.76% (inactive)		-0.255% (inactive)	-1.23% (inactive)	12.2% (active)
CCOc1ccc(N(CC(=O)Nc2cccc(OC)c2)S(=O)(=O)c2c(C)noc2C)cc1	91.5	95% (inactive)	91.5% (inactive)	72.4% (inactive)		-16.7% (inactive)	76.3	59.6	-4.4% (inactive)	-7.38% (inactive)	-11.5% (inactive)	3.05% (inactive)	-4.75% (inactive)	71.8% (inactive)	-0.41% (inactive)	4.24% (inactive)	70.9% (inactive)
COc1ccc(Nc2ncnc3c2cnn3-c2ccccc2)cc1OC	82.5	91% (inactive)	82.5% (inactive)	59.4% (inactive)		-31% (inactive)	73.7	42.7	0.27% (inactive)	-9.33% (inactive)	-4.18% (inactive)	-24.4% (inactive)	-0.97% (inactive)	107% (inactive)	0.635% (inactive)	5.61% (inactive)	97.7% (inactive)
N#CC1=C(N)Oc2cc(O)ccc2C1C1CCCCC1 (configuration not stated)	121	89.5% (inactive)	121% (inactive)	47.4% (inactive)	12.2% (active)	-51.2% (inactive)	63.4	12.2	-1.17% (inactive)	4.17% (inactive)	-0.885% (inactive)	-9.19% (inactive)	-5.63% (inactive)		0.455% (inactive)	3.93% (inactive)	
Cc1ccc(C(C(=O)NC2CCCCC2)N2CCOCC2)cc1 (configuration not stated)	95	100% (inactive)	95% (inactive)	106% (inactive)	95.8% (inactive)	4.12% (inactive)	91.7	95.8	-5.89% (inactive)	-4.13% (inactive)	-9.79% (inactive)	-10.3% (inactive)	-2% (inactive)		1.07% (inactive)	7.79% (inactive)	89.3% (inactive)
Cc1ccc(C(=O)CSc2n[nH]c(-c3ccco3)n2)cc1C	106	104% (inactive)	106% (inactive)	99.2% (inactive)	101% (inactive)	-3.95% (inactive)	105	101	-4.68% (inactive)	-4.67% (inactive)	-13.8% (inactive)	3.79% (inactive)		101% (inactive)	0.765% (inactive)	0.94% (inactive)	107% (inactive)
